“And” between values parts separate entries of the source, which are not always exact repeats. Equal entries are not always repeated. Inconclusive results are not listed. The source made the active and inactive calls. Unless noted, the call rests on the fitted dose curve; in most records, active means well fitted curve in the direction sought with a large enough effect in the repeat runs; inconclusive means weak or mixed curves; inactive means no such curve, though single readings can be large; an effect the other way counts as inactive or inconclusive.
What was measured:
[1] = qHTS assay for small molecules that induce genotoxicity in human embryonic kidney cells expressing luciferase-tagged ATAD5 (AID 651632); further: on the % scale 0 is the no-effect control and ±100 the full control effect; nearly all actives have a fitted effect of over 15% in size
Outline: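 Test compounds were delivered by pin tool onto HEK293T reporter cells (2,000/well) expressing ATAD5 fused to luciferase. After 16 hr at 37C, 5% CO2, Amplite was added for 30 min at room temperature and luminescence was measured.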

[2] = qHTS assay for small molecule agonists of the p53 signaling pathway - cell viability (AID 651633; calls by dose curve; further: nearly all actives have a fitted effect of over 30% in size; further: potency means the concentration at half of the fitted maximal effect)
Outline: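 Viability counter-read: CellTiter-Glo luminescence (30 min, room temperature) in the same p53RE-bla plates. These plates had been exposed to compounds for 16 h at 37 C.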

[3] = qHTS assay for small molecules that induce genotoxicity in human embryonic kidney cells expressing luciferase-tagged ATAD5 - cell viability (AID 651634; calls by dose curve; further: nearly all actives have a fitted effect of over 25% in size; further: potency means the concentration at half of the fitted maximal effect)
Outline: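 Quantitative high-throughput format. HEK293T cells expressing ATAD5 fused to luciferase were plated at 2,000 cells/well and treated 15.5 hr with compound versus DMSO. Viability was determined by fluorescent live-cell protease substrate, 30 min at 37C.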

[4] = qHTS assay for small molecule disruptors of the mitochondrial membrane potential - cell viability (AID 720634; calls by dose curve; further: nearly all actives have a fitted effect of over 20% in size; further: potency means the concentration at half of the fitted maximal effect)
Outline: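 Same-well counter-screen: following the MMP dye addition, CellTiter-Glo was added to 1 hr compound-treated HepG2 cells and luminescence read after 30 min at room temperature.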

[5] = qHTS assay for small molecule disruptors of the mitochondrial membrane potential (AID 720635); further: potency means the concentration at half of the fitted maximal effect
Outline: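 Mitochondrial membrane potential tracked with Mito-MPS dye, red aggregates (ex 540/em 590 nm) against green monomers (ex 490/em 535 nm). Compound treatment 1 hr at 37C, dye 30 min in HepG2.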

[6] = qHTS assay to test for compound auto fluorescence at 590 nm (red) in HepG2 cells (AID 720674); further: on the % scale 0 is the no-effect control and ±100 the full control effect
Outline: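 We screened compounds on adherent HepG2 cells, incubating them for an hour at 37 C in 5% CO2 before reading emission at 590 nm under 540 nm excitation; values reflect equivalence to Rose Bengal sodium fluorescence.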

[7] = qHTS assay to test for compound auto fluorescence at 535 nm (green) in HepG2 cells (AID 720675); further: potency means the concentration at half of the fitted maximal effect; on fluorescence, % of fluorescein control: on the % scale 0 is the no-effect control and ±100 the full control effect
[8] = qHTS assay to test for compound auto fluorescence at 460 nm (blue) in HEK293 cells (AID 720678); further: potency means the concentration at half of the fitted maximal effect; on fluorescence, % of triamterene: on the % scale 0 is the no-effect control and ±100 the full control effect
Outline: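 Measured: blue fluorescence (Ex 405/Em 460 nm) of compound-treated HEK293 cells, incubated overnight at 37C with 5% CO2 and scaled to triamterene equivalents.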

[9] = qHTS assay to test for compound auto fluorescence at 590 nm (red) in HEK293 cells (AID 720679); further: on the % scale 0 is the no-effect control and ±100 the full control effect
Outline: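 Using HEK293 cells at 2,000 per well, the screen added 23 nL of each compound after cell attachment and incubated overnight (37C, 5% CO2). The plate reader then captured red-label fluorescence, Ex/Em 540/590nm.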

[10] = qHTS assay for small molecule agonists of the p53 signaling pathway (AID 651631; calls by dose curve; further: potency means the concentration at half of the fitted maximal effect; nearly all actives have a fitted effect of over 15% in size)
Outline: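 HCT-116 cells carrying a stable p53 response element–beta-lactamase reporter were plated, rested 5 h at 37 °C, then exposed to compound in DMSO for 16 h at 37 °C; reporter activity was read as FRET substrate fluorescence after 2 h at room temperature.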
Tags describe the fitted curve by direction and shape or compound fluorescence and quenching.

CCCCC(CC)COP(=O)(O)OCC(CC)CCCC (stereo not given)
active: Potency [2] 61.3 µM and 27.3 µM | Potency [5] 68.7 µM
inactive: Potency [1] | Potency [3] | Potency [4] | Potency [6] | Potency [7] | Potency [8] | Potency [9]

Cc1cc(O)c(C(C)(C)C)cc1Sc1cc(C(C)(C)C)c(O)cc1C
inactive: Potency [1] | Potency [6] | Potency [7] | Potency [8] | Potency [9]
active: Potency [2] 13.7 µM | Potency [3] 54.4 µM | Potency [4] 61 µM | Potency [5] 0.768 µM

CC(NN)c1ccccc1 (stereo not given)
inactive: Potency [1] | Potency [2] | Potency [3] | Potency [4] | Potency [5] | Potency [6] | Potency [7] | Potency [8] | Potency [9]

CCC(N)(CO)CO
inactive: Potency [1] | Potency [2] | Potency [3] | Potency [4] | Potency [5] | Potency [6] | Potency [7] | Potency [8] | Potency [9]

CCCCCCCCCCCCCC[P+](CCCC)(CCCC)CCCC (tested in a mixture with another compound)
active: Potency [2] 27.5 µM | Potency [3] 48.9 µM | Potency [4] 61.5 µM | Potency [5] 0.69 µM
inactive: Potency [1] | Potency [6] | Potency [7] | Potency [8] | Potency [9]

CCCCCCCCCCn1cc[n+](CCCCCCCCCC)c1C
inactive: Potency [1] | Potency [6] | Potency [7] | Potency [8] | Potency [9]
active: Potency [2] 68.7 µM | Potency [3] 68.7 µM | Potency [4] 54.5 µM | Potency [5] 2.17 µM

O=C(OCC(COC(=O)c1ccccc1)(COC(=O)c1ccccc1)COC(=O)c1ccccc1)c1ccccc1
inactive: Potency [1] | Potency [2] | Potency [3] | Potency [4] | Potency [6] | Potency [7] | Potency [8] | Potency [9]
active: Potency [5] 3.06 µM

Cc1cc(C2CCCCC2)n(O)c(=O)c1
active: Potency [10] 8.04 µM | Potency [5] 3.2 µM
inactive: Potency [2] | Potency [3] | Potency [4] | fluorescence, relative to Rose Bengal [6] 0.33% [at 18.6 µM] | fluorescence, % of fluorescein control [7] -0.0302% [at 18.6 µM] | fluorescence, % of triamterene [8] -0.0951% [at 18.6 µM] | fluorescence, % of fluorescent control [9] -0.0357% [at 18.6 µM]

CCCCCCCC/C=C\CCCCCCCCOCCO
inactive: Potency [1] | Potency [6] | Potency [7] | Potency [8] | Potency [9]
active: Potency [2] 31.6 µM | Potency [3] 39.8 µM | Potency [4] 79.4 µM | Potency [5] 1.78 µM

CCCCC(CC)CN=C(N)NC(N)=NCCCCCCN=C(N)NC(N)=NCC(CC)CCCC (stereo not given)
inactive: Potency [1] | Potency [6] | Potency [7] | Potency [8] | Potency [9]
active: Potency [2] 26.6 µM | Potency [3] 26.6 µM | Potency [4] 21.1 µM | Potency [5] 17.6 µM

Oc1cc2ccccc2c2ccccc12
active: Potency [2] 6.11 µM | Potency [3] 17.2 µM | Potency [4] 19.3 µM | Potency [5] 0.969 µM
inactive: Potency [1] | Potency [6] | Potency [7] | Potency [8] | Potency [9]

CCCCCCCCCCCC[N+](C)(C)CCCCCCCCCCCC
active: Potency [2] 54.5 µM | Potency [3] 68.6 µM | Potency [4] 30.6 µM | Potency [5] 19.3 µM
inactive: Potency [1] | Potency [6] | Potency [7] | Potency [8] | Potency [9]

O=C1CCCc2c1cc1ccc3cccc4ccc2c1c34
inactive: Potency [2] | Potency [3] | Potency [6] | Potency [7] | Potency [8] | Potency [9]
active: Potency [10] 55.1 µM | Potency [5] 8.74 µM

CCCCCCCCS(=O)C(C)Cc1ccc2c(c1)OCO2 (stereo not given)
inactive: Potency [1] | Potency [2] | Potency [3] | Potency [4] | Potency [5] | Potency [6] | Potency [7] | Potency [8] | Potency [9]

CC1=C(C(=O)OC(C)C)C(c2cccc([N+](=O)[O-])c2)C(C(=O)OC2CN(C(c3ccccc3)c3ccccc3)C2)=C(N)N1 (stereo not given)
active: Potency [2] 7.5 µM | Potency [3] 18.8 µM | Potency [4] 7.5 µM | Potency [5] 1.19 µM
inactive: Potency [1] | Potency [6] | Potency [7] | Potency [8] | Potency [9]

[Cl][Bi]([Cl])([c]1ccccc1)([c]1ccccc1)[c]1ccccc1
inactive: Potency [6] | Potency [7] | Potency [8] | Potency [9]
active: Potency [10] 24.2 µM | Potency [3] 60.8 µM | Potency [5] 43 µM

C[C@H]1[C@H]2CC[C@H]3[C@@H]4CC=C5C[C@@H](N(C)C)CC[C@]5(C)[C@H]4CC[C@]23CN1C
inactive: Potency [1] | Potency [2] | Potency [3] | Potency [4] | Potency [5] | Potency [6] | Potency [7] | Potency [8] | Potency [9]

NNc1nc(-c2ccc(N)cc2)cs1
inactive: Potency [1] | Potency [2] | Potency [4] | Potency [6] | Potency [7] | Potency [8] | Potency [9]
active: Potency [3] 24.3 µM | Potency [5] 0.0545 µM

CCCC(=O)OC[C@@H](OC(=O)CCC)[C@@H](OC(=O)CCC)[C@H](Cn1c2nc(=O)[nH]c(=O)c-2nc2cc(C)c(C)cc21)OC(=O)CCC
active: Potency [5] 6.99 µM | Potency [7] 8.91 µM
inactive: Potency [1] | Potency [2] | Potency [3] | Potency [4] | Potency [6] | Potency [8] | Potency [9]

Cc1cc(=O)oc2cc(N(C)C)ccc12
active: Potency [10] 48.6 µM | Potency [8] 39.8 µM [fluorescent]
inactive: Potency [2] | Potency [4] | Potency [6] | Potency [7] | Potency [9]
